Laboratory results from PubChem BioAssay (NCATS).
Inconclusive results are not listed. Calls of active or inactive are those of the source. Unless noted, calls come from the whole dose curve; as a rule, active = well fitted curve in the direction sought with a large enough effect; inconclusive = small, poorly fitted or top-dose-only effect, or another doubt; inactive = no such curve, though single readings can be large; an effect the other way counts as inactive or inconclusive.

Legend:
[1] = biological target: Lysosomal acid glucosylceramidase (Homo sapiens) (UniProt P04062); experiment: Glucocerebrosidase-p2 (AID 348; in the data active = potency below about 10 µM; note: potency is the fitted concentration of half-maximal effect); conditions: purified GBA, blue fluorogenic substrate, 40 min
Lysosomal acid glucosylceramidase (Homo sapiens), sequence (P04062 whole entry, looked up): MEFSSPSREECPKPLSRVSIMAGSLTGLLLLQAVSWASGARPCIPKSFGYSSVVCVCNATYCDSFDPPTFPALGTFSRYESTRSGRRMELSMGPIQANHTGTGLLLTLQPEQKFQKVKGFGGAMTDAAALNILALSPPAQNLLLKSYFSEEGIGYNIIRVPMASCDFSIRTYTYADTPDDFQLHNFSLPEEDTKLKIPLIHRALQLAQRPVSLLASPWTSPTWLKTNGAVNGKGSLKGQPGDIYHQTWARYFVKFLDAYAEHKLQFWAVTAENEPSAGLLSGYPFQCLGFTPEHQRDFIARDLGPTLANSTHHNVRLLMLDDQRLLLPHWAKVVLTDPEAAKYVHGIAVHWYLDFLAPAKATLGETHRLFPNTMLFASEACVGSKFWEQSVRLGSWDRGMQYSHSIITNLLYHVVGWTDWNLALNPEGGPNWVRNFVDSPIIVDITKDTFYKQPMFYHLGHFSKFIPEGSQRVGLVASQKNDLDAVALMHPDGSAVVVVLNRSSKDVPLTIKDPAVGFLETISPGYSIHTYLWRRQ
Procedure, shortened: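 Compounds titrated from 0.6 nM upwards against 0.2 nM enzyme in pH 5.9 citric acid/KH2PO4, taurocholate, tween-20; blue fluorogenic substrate 80 uM, 40 min room temperature, stopped and read Ex 365/Em 440 for AC50.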

[2] = AP1 Signaling Pathway (AID 357; active = well fitted curve in either direction with a large enough effect, not every such curve was filed as active; note: % is set by controls: 0 for no effect and ±100 for the full control effect); conditions: ME-180 AP-1-bla reporter, EGF-induced, beta-lactamase ratio, 5 h; at 7.69 µM (top of the series) unless noted
Procedure, shortened: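 AP-1-bla ME-180 cells with beta-lactamase reporter under AP-1 response element, stimulated with EC50 EGF; compounds titrated, 5 hours at 37 degrees Celsius. CCF4 read at 460/530 nm ratio; positive and negative modulators judged by AC50.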

[3] = biological target: Cytochrome P450 1A2 (Homo sapiens) (UniProt P05177); experiment: p450-cyp1a2 (AID 410; calls by dose curve; note: potency is the fitted concentration of half-maximal effect); conditions: recombinant CYP1A2, luciferin-ME demethylation, luminescence; series mostly up to 57 µM
Cytochrome P450 1A2 (Homo sapiens), sequence (P05177 whole entry, looked up): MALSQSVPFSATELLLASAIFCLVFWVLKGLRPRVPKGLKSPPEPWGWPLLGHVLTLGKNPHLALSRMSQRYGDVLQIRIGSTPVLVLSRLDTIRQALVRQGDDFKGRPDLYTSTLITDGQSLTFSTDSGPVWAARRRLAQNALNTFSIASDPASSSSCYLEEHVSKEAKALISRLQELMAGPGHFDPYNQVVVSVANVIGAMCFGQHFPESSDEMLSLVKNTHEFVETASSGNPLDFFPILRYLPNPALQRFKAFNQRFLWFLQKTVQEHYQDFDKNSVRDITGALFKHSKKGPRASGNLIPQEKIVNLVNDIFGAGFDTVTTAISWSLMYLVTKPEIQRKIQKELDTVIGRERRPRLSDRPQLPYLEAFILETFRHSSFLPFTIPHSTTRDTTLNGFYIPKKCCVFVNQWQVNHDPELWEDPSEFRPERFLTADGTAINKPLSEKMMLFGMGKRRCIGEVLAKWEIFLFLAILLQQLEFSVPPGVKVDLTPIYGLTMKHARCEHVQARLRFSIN
Procedure, shortened: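 Inhibition was calculated relative to 57 uM furafylline (full inhibition). The reaction used human CYP1A2 at 20nM with Luciferin-ME at its Km, 100uM, driven by an NADPH-regenerating system for 60 min at room temperature.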

[4] = biological target: Glucocorticoid receptor (Homo sapiens) (UniProt P04150); experiment: GR-GFP Redistribution (AID 450;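 active = compounds whose dose series gives a full or clear partial fitted curve of increased nuclear translocation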; note: potency is the fitted concentration of half-maximal effect); conditions: U2OS GR-GFP nuclear translocation, laser cytometry, 2 h
Glucocorticoid receptor (Homo sapiens), sequence (P04150 whole entry, looked up, the tested form may be a part): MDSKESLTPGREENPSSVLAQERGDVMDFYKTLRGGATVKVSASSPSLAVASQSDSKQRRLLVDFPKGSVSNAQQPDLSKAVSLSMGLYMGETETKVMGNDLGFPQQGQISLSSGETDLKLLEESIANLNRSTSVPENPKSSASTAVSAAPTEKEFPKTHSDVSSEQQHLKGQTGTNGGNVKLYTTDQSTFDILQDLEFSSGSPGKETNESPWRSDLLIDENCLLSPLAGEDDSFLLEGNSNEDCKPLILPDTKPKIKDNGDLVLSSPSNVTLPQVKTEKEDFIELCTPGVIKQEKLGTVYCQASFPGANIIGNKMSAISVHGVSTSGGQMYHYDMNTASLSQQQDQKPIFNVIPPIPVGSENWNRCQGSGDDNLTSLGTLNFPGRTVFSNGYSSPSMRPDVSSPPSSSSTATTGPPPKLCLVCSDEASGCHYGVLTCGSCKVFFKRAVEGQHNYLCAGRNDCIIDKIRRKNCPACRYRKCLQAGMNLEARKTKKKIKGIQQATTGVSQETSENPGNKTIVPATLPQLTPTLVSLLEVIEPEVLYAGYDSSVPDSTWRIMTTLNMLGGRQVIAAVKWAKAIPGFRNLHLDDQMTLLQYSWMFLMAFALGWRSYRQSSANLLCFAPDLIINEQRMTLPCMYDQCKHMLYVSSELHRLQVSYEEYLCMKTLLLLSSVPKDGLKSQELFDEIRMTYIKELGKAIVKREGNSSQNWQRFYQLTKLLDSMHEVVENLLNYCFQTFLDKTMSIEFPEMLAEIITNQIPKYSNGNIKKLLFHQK

[5] = biological target: Glucocorticoid receptor (Homo sapiens) (UniProt P04150); experiment: GR-EFC Redistribution (AID 451; calls by dose curve; note: potency is the fitted concentration of half-maximal effect); conditions: CHO-K1 GR-EFC translocation, beta-gal luminescence, 2 h
Procedure, shortened: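 CHO-K1 cells stably expressing nuclear-localized β-gal enzyme acceptor and GR fused C-terminally to the enzyme donor fragment; ligand-driven nuclear translocation restores β-gal by complementation. Compounds titrated up to 46 uM final, 2 h at 37 °C; luminescence read.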

[6] = biological target: 3',5'-cyclic-AMP phosphodiesterase 4B (Homo sapiens) (UniProt Q07343); experiment: qHTS Assay for Inhibitors of PDE-IV (AID 607; active = well fitted activation curve with a large enough effect in the main read-out, with a control signal flat, not every such curve was filed as active; note: % of control where 0% means no effect); conditions: HEK293 ACTOne CNG channel cells, membrane potential fluorescence; series mostly up to 22.9 µM
3',5'-cyclic-AMP phosphodiesterase 4B (Homo sapiens), sequence (Q07343 whole entry, looked up): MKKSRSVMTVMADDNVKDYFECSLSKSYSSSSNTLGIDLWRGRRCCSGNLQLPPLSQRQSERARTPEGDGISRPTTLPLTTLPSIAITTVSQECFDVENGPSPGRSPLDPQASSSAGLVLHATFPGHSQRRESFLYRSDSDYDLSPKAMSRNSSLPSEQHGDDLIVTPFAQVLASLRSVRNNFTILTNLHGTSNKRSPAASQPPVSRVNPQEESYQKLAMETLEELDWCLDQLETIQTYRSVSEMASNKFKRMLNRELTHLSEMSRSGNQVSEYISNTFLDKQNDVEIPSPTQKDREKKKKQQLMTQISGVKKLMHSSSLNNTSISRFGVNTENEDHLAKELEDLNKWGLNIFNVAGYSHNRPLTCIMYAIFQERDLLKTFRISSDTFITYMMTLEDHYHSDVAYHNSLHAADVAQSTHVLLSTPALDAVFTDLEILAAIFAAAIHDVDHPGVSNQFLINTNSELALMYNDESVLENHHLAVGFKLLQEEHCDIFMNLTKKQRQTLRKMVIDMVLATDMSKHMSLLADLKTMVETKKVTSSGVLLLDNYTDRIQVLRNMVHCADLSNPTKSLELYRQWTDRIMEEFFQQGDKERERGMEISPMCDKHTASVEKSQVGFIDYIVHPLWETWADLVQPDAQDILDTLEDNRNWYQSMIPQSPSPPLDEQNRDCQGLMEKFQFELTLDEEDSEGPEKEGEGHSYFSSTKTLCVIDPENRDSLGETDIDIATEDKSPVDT
Procedure, shortened: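 The readout is membrane depolarisation from a cAMP-sensing CNG channel, detected with a potential dye at ex 535/em 590. Cells were HEK293-derived (endogenous PDE-IV) at 1000 cells/well, titrated up to 22.9 uM final.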

[7] = qHTS Assay for Lipid Storage Modulators (AID 1519; calls by dose curve); conditions: Drosophila S3 cells, BODIPY lipid droplet/cell ratio, laser cytometry, cells loaded with oleic acid; for activity change, negative = inhibition: at 57.5 µM (top of the series)
Procedure, shortened: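 Cells seeded at 5,000 per well were treated with compounds over a concentration series and loaded with oleic acid (400 uM, as added). Lipid droplet fluorescence (488 nm excitation, 500-530 nm channel) was read by laser-scanning cytometry and normalized to 20 uM Triacsin C.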

[8] = biological target: Dual specificity protein kinase CLK4 (Homo sapiens) (UniProt Q9HAZ1); experiment: qHTS Assay for Inhibitors of CDC-like Kinase 4 (Kinase-Glo Assay) (AID 1770); conditions: recombinant Clk4, Kinase-Glo ATP depletion luminescence; series mostly up to 66.7 µM; note: % is set by controls: 0 for no effect and ±100 for the full control effect; nearly all actives have a fitted effect of over 65% in size
Dual specificity protein kinase CLK4 (Homo sapiens), sequence (Q9HAZ1 whole entry, looked up): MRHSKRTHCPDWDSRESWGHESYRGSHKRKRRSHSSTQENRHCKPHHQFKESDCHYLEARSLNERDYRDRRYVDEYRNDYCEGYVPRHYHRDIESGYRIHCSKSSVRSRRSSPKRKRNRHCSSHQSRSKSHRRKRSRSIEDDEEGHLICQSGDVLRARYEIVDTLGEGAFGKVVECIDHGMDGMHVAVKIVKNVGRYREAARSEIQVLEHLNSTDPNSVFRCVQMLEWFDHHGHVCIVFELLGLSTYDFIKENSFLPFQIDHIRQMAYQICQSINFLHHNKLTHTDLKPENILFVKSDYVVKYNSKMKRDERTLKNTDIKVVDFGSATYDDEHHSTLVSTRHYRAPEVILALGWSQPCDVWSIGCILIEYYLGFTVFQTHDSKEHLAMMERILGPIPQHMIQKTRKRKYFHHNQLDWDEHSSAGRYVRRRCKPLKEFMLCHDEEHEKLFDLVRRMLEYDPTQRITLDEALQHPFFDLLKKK
Procedure, shortened: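 Substrate mix (RS peptide 100 uM, ATP 1 uM) dispensed, compound pinned in, then Clk4 added to 25 nM final. Incubated 4.5 h at RT; Kinase-Glo reagent added, luminescence read after 5 min.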

[9] = biological target: Dual specificity protein kinase CLK4 (Homo sapiens) (UniProt Q9HAZ1); experiment: qHTS Assay for Inhibitors of CDC-like Kinase 4 (ADP-Glo Assay) (AID 1771); conditions: recombinant CLK4, ADP-Glo luminescence; series mostly up to 80 µM; note: % is set by controls: 0 for no effect and ±100 for the full control effect; nearly all actives have a fitted effect of over 70% in size
Procedure, shortened: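 Kinase reaction: Clk4 at 25 nM, RS repeat peptide substrate at 100 uM, ATP at 1 uM, 1 hr, room temperature. Product ADP detected as luciferase signal via ADP-Glo.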

[10] = biological target: Dual specificity protein kinase CLK4 (Homo sapiens) (UniProt Q9HAZ1); experiment: qHTS Assay for Inhibitors of CDC-like Kinase 4 (ADP-FP Assay) (AID 1795); conditions: Transcreener ADP fluorescence polarization; series mostly up to 50 µM;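 note: recombinant human CLK4 phosphorylating RS repeat peptide at 1 µM ATP; % is set by controls: 0 for no effect and ±100 for the full control effect; nearly all actives have a fitted effect of over 60% in size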
Procedure, shortened: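 Clk4 6.25 nM; RS peptide 100 uM; ATP 1 uM; 25 mM Tris pH 7.5, 10 mM MgCl2; 1 h reaction. ADP detected via antibody/orange tracer FP displacement; TG003 positive control.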

[11] = biological target: Ubiquitin carboxyl-terminal hydrolase 1 (Homo sapiens) (UniProt O94782); experiment: Inhibitors of USP1/UAF1: Pilot qHTS (AID 504865); conditions: purified USP1/UAF1, Ub-rhodamine cleavage fluorescence; series mostly up to 54.9 µM;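 note: rhodamine fluorescence freed from ubiquitin-rhodamine substrate followed over time; top concentration of the series differs between compounds; % is set by controls: 0 for no effect and ±100 for the full control effect; nearly all actives have a fitted effect of over 35% in size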
Ubiquitin carboxyl-terminal hydrolase 1 (Homo sapiens), sequence (O94782 whole entry, looked up): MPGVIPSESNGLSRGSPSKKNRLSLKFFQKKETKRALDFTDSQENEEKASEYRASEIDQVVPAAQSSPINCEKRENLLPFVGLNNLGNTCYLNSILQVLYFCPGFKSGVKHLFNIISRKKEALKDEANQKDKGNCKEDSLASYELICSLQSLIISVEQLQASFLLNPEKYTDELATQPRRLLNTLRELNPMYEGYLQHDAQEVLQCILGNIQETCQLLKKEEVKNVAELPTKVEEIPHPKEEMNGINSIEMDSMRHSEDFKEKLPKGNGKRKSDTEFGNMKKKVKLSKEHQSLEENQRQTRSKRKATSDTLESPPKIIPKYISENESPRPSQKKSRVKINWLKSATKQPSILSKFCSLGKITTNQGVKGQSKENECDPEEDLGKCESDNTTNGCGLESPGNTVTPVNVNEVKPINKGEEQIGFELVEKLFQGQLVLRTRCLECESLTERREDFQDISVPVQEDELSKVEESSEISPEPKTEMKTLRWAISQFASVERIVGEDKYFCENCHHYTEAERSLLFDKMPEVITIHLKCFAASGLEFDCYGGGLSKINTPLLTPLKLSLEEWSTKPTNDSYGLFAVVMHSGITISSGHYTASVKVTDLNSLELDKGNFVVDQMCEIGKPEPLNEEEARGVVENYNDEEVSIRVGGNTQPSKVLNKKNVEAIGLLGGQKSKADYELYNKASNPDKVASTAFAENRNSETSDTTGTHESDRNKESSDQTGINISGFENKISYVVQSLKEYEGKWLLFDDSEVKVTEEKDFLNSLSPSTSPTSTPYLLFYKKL
Procedure, shortened: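 In 50mM HEPES pH 7.8 containing 0.5mM EDTA, 1mM TCEP, 0.1 mg/ml BSA and 0.01% Tween-20, 1nM USP1/UAF1 is exposed to compound for 15 min, then Ub-Rho (150nM final) is added and fluorescence is read over time.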

[12] = Primary qHTS for small molecule stabilizers of the endoplasmic reticulum resident proteome: Secreted ER Calcium Modulated Protein (SERCaMP) assay (AID 1508630); conditions: SH-SY5Y GLuc-SERCaMP (Gaussia luciferase released on ER calcium loss) secretion, thapsigargin, luminescence; series mostly up to 38.4 µM; note: % is set by controls: 0 for no effect and ±100 for the full control effect
Procedure, shortened: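 GLuc-SERCaMP-expressing SH-SY5Y cells, pretreated 16 h with compound, are challenged with thapsigargin to empty ER calcium stores; after 4 h, coelenterazine is added directly to the medium and luminescence is imaged.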

[13] = NFAT Signaling Pathway (AID 444; active = well fitted curve in either direction with a large enough effect, not every such curve was filed as active;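 note: carbachol stimulus at about its EC50 of 1 µM final; % is set by controls: 0 for no effect and ±100 for the full control effect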); conditions: Jurkat NFAT-bla M1, carbachol, beta-lactamase ratio, 5 h; at 7.69 µM (top of the series) unless noted
Procedure, shortened: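 Jurkat cells carrying an NFAT-driven β-lactamase reporter and co-transfected muscarinic M1 receptor were treated with compound plus carbachol (1 uM final, an EC50 level) for 5 h at 37 °C. CCF4 loading followed for 1 h at RT; 460/530 nm ratio gave %activity.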

[14] = Stat Signaling Pathway (AID 446; active = well fitted curve in either direction with a large enough effect, not every such curve was filed as active;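 note: ME-180 cervical cancer cells given 40 pM IL-6 alongside compound; SIE-controlled beta-lactamase reporter measured as 460/530 nm FRET emission ratio; % is set by controls: 0 for no effect and ±100 for the full control effect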); conditions: ME-180 SIE beta-lactamase reporter, IL-6 stimulated, 5 h; at 7.69 µM (top of the series) unless noted
Procedure, shortened: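 Screening format detects activators and inhibitors alike: ME-180 SIE-bla cells stimulated at 40 pM IL-6 for 5 hrs with compound, then dual-emission beta-lactamase read at 405 nm excitation.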

[15] = biological target: Mitogen-activated protein kinase 10 (Mus musculus) (UniProt Q61831); experiment: JNK3 AlphaScreen Assay (AID 530; active = well fitted curve in either direction with a large enough effect, not every such curve was filed as active); conditions: JNK3 lysate, c-Jun phosphorylation; series mostly up to 57.1 µM
Procedure, shortened: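 JNK3 came from HepG2 lysates pre-activated with IL-1beta and TNF-alpha and phosphorylated biotinylated GST-cJun (1-79) at 10 uM ATP, pH 7.6, room temperature. Compounds were titrated. AlphaScreen signal used anti-phospho-cJun (Ser73) antibody.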

[16] = biological target: Cytochrome P450 3A4 (Homo sapiens) (UniProt P08684); experiment: qHTS Assay for Inhibitors and Substrates of Cytochrome P450 3A4 (AID 884); conditions: recombinant CYP3A4, Luciferin-PPXE luminescence; series mostly up to 57.1 µM; note: potency is the fitted concentration of half-maximal effect; nearly all actives have a fitted effect of over 50% in size
Cytochrome P450 3A4 (Homo sapiens), sequence (P08684 whole entry, looked up): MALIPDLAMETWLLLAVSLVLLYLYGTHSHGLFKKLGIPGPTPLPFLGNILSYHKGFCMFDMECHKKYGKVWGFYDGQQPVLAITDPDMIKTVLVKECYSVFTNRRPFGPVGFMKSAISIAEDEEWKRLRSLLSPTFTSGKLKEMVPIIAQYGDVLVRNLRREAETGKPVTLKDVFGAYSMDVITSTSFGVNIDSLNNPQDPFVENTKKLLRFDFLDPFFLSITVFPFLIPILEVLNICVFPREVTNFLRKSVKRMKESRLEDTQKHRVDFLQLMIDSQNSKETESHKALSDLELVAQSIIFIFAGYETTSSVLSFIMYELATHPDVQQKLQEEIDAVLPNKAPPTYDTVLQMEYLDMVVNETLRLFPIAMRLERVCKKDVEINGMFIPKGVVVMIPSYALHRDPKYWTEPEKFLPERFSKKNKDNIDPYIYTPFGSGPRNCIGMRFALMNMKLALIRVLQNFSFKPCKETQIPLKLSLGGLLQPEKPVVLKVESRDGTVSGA
Procedure, shortened: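 20 nM human CYP3A4 with 25 uM Luciferin-PPXE (at KM) in 200 mM KPO4, preincubated 10 min with compound; NADPH regeneration started a 60 min RT reaction. Luciferin detected by luminescence, normalized to 57 uM ketoconazole as full inhibition.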

[17] = biological target: Cytochrome P450 3A4 (Homo sapiens) (UniProt P08684); experiment: qHTS Assay for Activators of Cytochrome P450 3A4 (AID 885); conditions: recombinant CYP3A4, Luciferin-PPXE luminescence, 60 min; series mostly up to 57.1 µM; note: nearly all actives have a fitted effect of over 65% in size
Procedure, shortened: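 Steps: enzyme/substrate mix dispensed; compound added, 10 min RT; NADPH regeneration solution added, 60 min RT; luciferin detection buffer stops reaction; 20 min later luminescence measured.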

[18] = qHTS Assay for Identification of Small Molecule Agonists for Hypoxia Response Element Signaling Pathway (AID 914; active = well fitted activation curve with a large enough effect in the signal ratio, with a control signal flat, not every such curve was filed as active; the % refers to the signal ratio; note: potency is the fitted concentration of half-maximal effect); conditions: ME-180 (cervical carcinoma) HRE-bla reporter, beta-lactamase ratio, CoCl2, 17 h; activation: stronger effect = higher value
Procedure, shortened: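 Reporter activity (beta-lactamase, CCF4 460nm/530nm ratio) in HRE-bla ME-180 cells is recorded after 17 h compound exposure with EC50 CoCl2 at 37 degrees Celsius. AC50 values come from titration data.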

[19] = measured here: cell count channel max response
[20] = measured here: lipid channel max response

CN1CCN(c2ncc3nc(-c4ccc(Cl)cc4)c(=O)n(Cc4cccs4)c3n2)CC1
19.7%: max response [7, 19]
inactive: Potency [1] > 11.4 µM | Potency [4] > 9.22 µM | Potency [5] > 46 µM | Potency [6] | activity change, negative = inhibition [7] 0.387% | Potency [8] | Potency [9] | Potency [10] | Potency [11] | Potency [12]
active: activity change, negative = inhibition [2] 140% [activator] | Potency [3] 10 µM
16.2%: max response [7, 20]

COc1cccc(Cn2c(=O)c(-c3ccc(F)cc3)nc3cnc(OC)nc32)c1
31.8%: max response [7, 20]
inactive: Potency [1] > 11.4 µM | activity change, negative = inhibition [2] -1.52% | activity change, negative = inhibition [13] -0.296% | activity, negative = inhibition [14] 6.3% | Potency [4] > 9.22 µM | Potency [5] > 46 µM | outcome [15] | Potency [6] | activity change, negative = inhibition [7] 7.13% | Potency [8] | Potency [9] | Potency [10] | Potency [11] | Potency [12]
25.9%: max response [7, 19]

Cc1nc2cnc(N3CCOCC3)nc2n(C[C@H]2CCCO2)c1=O
13.9%: max response [7, 20]
10.2%: max response [7, 19]
inactive: Potency [1] > 11.4 µM | activity change, negative = inhibition [2] -13.4% | activity change, negative = inhibition [13] -4.93% | activity, negative = inhibition [14] -8.29% | Potency [4] > 9.22 µM | Potency [5] > 46 µM | outcome [15] | activity change, negative = inhibition [7] 3.62% | Potency [8] | Potency [9] | Potency [10] | Potency [11] | Potency [12]

COc1ncc2nc(-c3cc(F)cc(F)c3)c(=O)n(C)c2n1
inactive: Potency [1] > 11.4 µM | activity change, negative = inhibition [2] -19.2% | activity, negative = inhibition [14] -3.71% | Potency [4] > 9.22 µM | Potency [5] > 46 µM | outcome [15] | Potency [6] | activity change, negative = inhibition [7] 5.28% | Potency [8] | Potency [9] | Potency [10] | Potency [11] | Potency [12]
active: Potency [3] 2 µM
24.3%: max response [7, 19]
28.7%: max response [7, 20]

CCNc1ncc2nc(-c3cn(C)c4ccccc34)c(=O)n(Cc3cccc(OC)c3)c2n1
active: Potency [3] 12.6 µM | Potency [16] 3.98 µM | Potency [18] 1.58 µM
16.9%: max response [7, 20]
inactive: Potency [1] > 11.4 µM | activity change, negative = inhibition [2] 0.603% | activity change, negative = inhibition [13] 5.19% | Potency [5] > 46 µM | outcome [15] | Potency [6] | Potency [17] | activity change, negative = inhibition [7] 2.75% | Potency [8] | Potency [9] | Potency [10] | Potency [11] | Potency [12]
15.6%: max response [7, 19]

COc1ccc(Oc2ncc3nc(C)c(=O)n(Cc4cccc(OC)c4)c3n2)cc1
6.56%: max response [7, 19]
inactive: Potency [1] > 11.4 µM | activity change, negative = inhibition [2] -16% | activity change, negative = inhibition [13] 6.92% | activity, negative = inhibition [14] -8.96% | Potency [4] > 9.22 µM | Potency [5] > 46 µM | outcome [15] | activity change, negative = inhibition [7] 4.03% | Potency [8] | Potency [9] | Potency [10] | Potency [11] | Potency [12]
8.3%: max response [7, 20]
